Test results: PubChem BioAssay AID434970 (Sanford-Burnham Center for Chemical Genomics, 2010)
Out of some 11,000 compounds screened, about 310 (2.8%) were called active. Rule as the data show it: active = activity change below about -85%; inactive = the rest. Many of the other results were omitted from the sample, so actives are more common in it than they were.

These molecules were tested on intestinal alkaline phosphatase [Mus musculus] (assay: mouse intestinal phosphatase enzyme activation – biochemical, luminescence, single concentration, confirmation (AID 434970)). Conditions: purified mouse IAP, CDP-Star luminescence, 30 min, at 10 µM; activation factor: measured here: IAP activation factor, stronger effect = higher value; activity change, negative = activation: stronger effect = lower value.
In the case of `O=C1CN(c2ccccc2F)C(=O)CN1c1ccccc1F`, the activation factor is reported as 1.01 and the activity change, negative = activation is reported as -1.1% (inactive).
With `O=C(Nc1ccc(F)cc1)Nc1cc(OCC(F)(F)F)cc(OCC(F)(F)F)c1` the activation factor was 2.11 and the activity change, negative = activation was -111% (active).
With `CCCCN1CCS(=O)(=O)N(Cc2ccccc2Br)CC(C(=O)OC)C1` (stereo unspecified) the activation factor was 0.992 and the activity change, negative = activation was 0.8% (inactive).
With `CC(C)OCCCNC(=O)C(=O)NCCCOC(C)C` the activation factor was 0.962 and the activity change, negative = activation was 3.8% (inactive).
`COCCn1c(SCC(=O)Nc2nc3ccccc3s2)nnc1-c1ccoc1C` was tested, and the activation factor was 0.944 and the activity change, negative = activation was 5.6% (inactive).
In the case of `CCO/C(C)=C1\N=C(c2ccc(Cl)cc2)OC1=O`, the activation factor is reported as 1.06 and the activity change, negative = activation is reported as -5.85% (inactive).
With `COC(=O)c1c(NC(=O)c2ccccc2)sc(Cc2ccccc2)c1C` the activation factor was 1 and the activity change, negative = activation was -0.05% (inactive).
In the case of `C#CCOCCOCCOCCNc1nc(N2CCN(C(=O)CCCCCCCCCCNC(=O)[C@H]([C@@H](C)CC)n3cc(CCCCCN)nn3)CC2)nc(N2CCN(C(=O)CCCCCCCCCCNC(=O)[C@@H]([C@H](C)O)n3cc(C)nn3)CC2)n1`, the activation factor is reported as 4.1 and the activity change, negative = activation is reported as -310% (active).
With `O=C(Nc1cc(Cl)cc(Cl)c1)N1CCCC1` the activation factor was 1.62 and the activity change, negative = activation was -62.2% (inactive).
`CSc1nccc(-c2nn(-c3ccc(C)cc3)ccc2=O)n1` was tested, and the activation factor was 1 and the activity change, negative = activation was -0.05% (inactive).
In the case of `C[C@@H]1CN([C@@H](C)CO)C(=O)c2cc(NC(=O)Nc3ccccc3)ccc2O[C@H]1CN(C)C(=O)Nc1cccc2ccccc12`, the activation factor is reported as 1.8 and the activity change, negative = activation is reported as -79.6% (inactive).
`CC(OC(=O)c1cccs1)C(=O)NCC1CCCO1` (stereo unspecified) was tested, and the activation factor was 1.09 and the activity change, negative = activation was -9% (inactive).
In the case of `C[C@@H]1CN([C@H](C)CO)C(=O)Cc2cc(NC(=O)Nc3ccccc3)ccc2O[C@@H]1CN(C)Cc1ccc2c(c1)OCO2`, the activation factor is reported as 1.66 and the activity change, negative = activation is reported as -66.3% (inactive).
In the case of `CCOC(=O)c1ccc(NC(=O)NC2CC3CCC(C2)N3Cc2nnnn2C(C)(C)C)cc1` (stereo unspecified), the activation factor is reported as 1.46 and the activity change, negative = activation is reported as -45.8% (inactive).
For `Cc1cc2nc(C)n(CCCNC(=O)Nc3cccc4ccccc34)c2cc1C`, the activation factor was 2.18 and the activity change, negative = activation was -118% (active).
With `CC(C)c1ccc(CN2CCC(C(=O)NCc3cccnc3)CC2)cc1` the activation factor was 1.04 and the activity change, negative = activation was -4.3% (inactive).
`COc1cccc(NC2=NC3(CCCCC3)N=C(N)N2)c1` was tested, and the activation factor was 1.5 and the activity change, negative = activation was -50.5% (inactive).
With `CCOc1ccc2[nH]c3c(NCCC(C)C)ncnc3c2c1` the activation factor was 1.85 and the activity change, negative = activation was -84.7% (inactive).
For `O=C(Nc1ccc2c(c1)N(Cc1ccccc1)C(=O)c1ccccc1S2)NC1CC1`, the activation factor was 2.45 and the activity change, negative = activation was -145% (active).
`Cc1cccc(NC(=O)NC(C)CCc2ccccc2)c1` (stereo unspecified) was tested, and the activation factor was 2.83 and the activity change, negative = activation was -183% (active).
For `COC(=O)c1ccccc1NC(=O)Nc1ccc2c(c1)OCO2`, the activation factor was 1.08 and the activity change, negative = activation was -8% (inactive).
In the case of `COC(=O)c1ccc(NC(=O)Nc2cccc(F)c2)cc1`, the activation factor is reported as 1.97 and the activity change, negative = activation is reported as -97.4% (active).
`CSc1ccccc1NC(=O)Nc1ccc(F)c(Cl)c1` was tested, and the activation factor was 1.83 and the activity change, negative = activation was -83.2% (inactive).
In the case of `O=C(NCc1ccc2c(c1)CCO2)Nc1cccc(C(F)(F)F)c1`, the activation factor is reported as 2.44 and the activity change, negative = activation is reported as -144% (active).
In the case of `COc1cccc(C(CC(=O)Nc2cccc3ccccc23)NC(=O)c2ccccc2)c1` (stereo unspecified), the activation factor is reported as 2.19 and the activity change, negative = activation is reported as -119% (active).
`COc1ccc2c(CC(=O)OCC(=O)N3CCc4ccccc43)coc2c1` was tested, and the activation factor was 0.935 and the activity change, negative = activation was 6.5% (inactive).
In the case of `COc1ccccc1[C@H]1C(c2ccccc2)=NN(c2ccccc2)[C@@H]1CO`, the activation factor is reported as 1.99 and the activity change, negative = activation is reported as -99.2% (active).
For `CCCN1C2CCCC1CC(NC(=O)Nc1cccc(C(C)=O)c1)C2` (stereo unspecified), the activation factor was 1.05 and the activity change, negative = activation was -5.35% (inactive).
In the case of `CC1(C)N=C(SCC(=O)Nc2ccccc2)C(c2ccc(Cl)cc2)=N1`, the activation factor is reported as 0.943 and the activity change, negative = activation is reported as 5.75% (inactive).
`COCC(=O)NC1CC2CCCC(C1)N2Cc1ccccc1` (stereo unspecified) was tested, and the activation factor was 1.08 and the activity change, negative = activation was -8.2% (inactive).
For `Cc1ccc(-c2nnn(CC(=O)NC3CCN(Cc4ccccc4)CC3)n2)cc1`, the activation factor was 1.04 and the activity change, negative = activation was -4.25% (inactive).
`CC1CCCN(C(C(=O)Nc2ccc(C(C)C)cc2)c2ccc3c(c2)OCO3)C1` (stereo unspecified) was tested, and the activation factor was 1.73 and the activity change, negative = activation was -73.3% (inactive).
`O=C(Cc1cccc2ccccc12)NNC(=O)Nc1cccc(Cl)c1` was tested, and the activation factor was 0.964 and the activity change, negative = activation was 3.65% (inactive).
In the case of `O=C(Nc1ccccc1)Nc1cc(Cl)cc(Cl)c1`, the activation factor is reported as 3.41 and the activity change, negative = activation is reported as -241% (active).
`COc1ccc(CN(C(=O)c2ccco2)C2CC(C)N(C)CC2C)cc1` (stereo unspecified) was tested, and the activation factor was 0.982 and the activity change, negative = activation was 1.75% (inactive).
In the case of `Cc1nn(Cc2ccc(Cl)cc2)c(C)c1NC(=O)c1c(-c2ccccc2)noc1C`, the activation factor is reported as 1.03 and the activity change, negative = activation is reported as -2.7% (inactive).
For `COc1ccc(N2C(=O)C3CCCN3C2c2ccccc2)cc1Cl` (stereo unspecified), the activation factor was 0.895 and the activity change, negative = activation was 10.5% (inactive).
For `O=C(O)C1=C(C(=O)Nc2ccc(F)c(Cl)c2)CCCC1`, the activation factor was 0.98 and the activity change, negative = activation was 2% (inactive).
